# Test results: PubChem BioAssay (NCI)
# The panel holds about 83,000 compounds, 20% with a hit somewhere; the sample as a whole holds those more often.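 Compound tested at a single concentration for 48 hours in 96-well plates; a percent growth value below 10 was scored as active.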 The source made the active and inactive calls.
# System: HL-60(TB) leukemia
# Experiment: NCI-60 one-dose screen, 48 h (100 = growth as untreated, 0 = no growth, -100 = all killed)
# Settings: 10 µM unless noted
row,SMILES,growth
1,CNC(=O)c1cc(N2CCc3cc(NC(=O)Nc4ccc(Cl)c(C(F)(F)F)c4)ccc32)ccn1,50.3% (inactive)
2,O=C(Nc1cc(Cl)cc(Cl)c1)Nc1ccc2oc(=O)ccc2c1,0.984% (active)
3,C#Cc1nc(/C=C/C(=O)c2nccn2C)cs1,-40.3% (active)
4,COc1ccc([C@H]2[C@H](O)C(=O)N2c2cc(OC)c(OC)c(OC)c2)cc1F,-13% (active)
5,Cn1c(SCC(=O)Nc2ccc(-c3nc4ccc([N+](=O)[O-])cc4[nH]3)cc2)nc2ccccc2c1=O,91.1% (inactive)
6,CCCC(=O)NC(c1cccnc1)c1cc(C)c2cccnc2c1O (stereo unspecified),1.38% (active)
7,N#Cc1nc(-c2ccccc2)oc1S(=O)(=O)N1CCN(CCc2ccccn2)CC1,5.71% (active)
8,C=C1C(=O)O[C@@H]2C[C@@H](C)/C=C\C(=O)[C@](C)(OC(C)=O)C[C@H](OC(=O)/C(C)=C\C)[C@@H]12,-3.8% (active)
9,CC(Nc1ncnc2ccc(-c3cnc(N)nc3)cc12)c1ccccc1 (stereo unspecified),35.3% (inactive)
10,COc1cc2oc(-c3cccc(NC(=O)c4cccc([N+](=O)[O-])c4)c3)cc(=O)c2c(OC)c1OC,68.9% (inactive)
11,FC(F)(F)c1cc(Nc2cccc(Oc3ccc(NC4=NCCN4)nc3)c2)ccc1Cl,-52.5% (active)
12,COc1c(N2CC3CCCNC3C2)c(F)cc2c(=O)c(C(=O)N/N=C/c3ccc(F)cc3)cn(C3CC3)c12 (stereo unspecified),72.8% (inactive)
13,CC(C)N=C(N/C(N)=N/c1nc2ccccc2s1)NC(C)C,41.7% (inactive)
14,COc1ccc(N2C(=O)c3cc(Cl)ccc3NC2SCc2ccccc2)cc1 (stereo unspecified),114% (inactive)
15,Cc1csc(Nc2cccc(Nc3nc(C)cs3)c2)n1,77.3% (inactive)
16,CN1CCN(Cc2ccc(NC(=O)c3cncc(C#Cc4[nH]nc5ncncc45)c3)cc2C(F)(F)F)CC1,21.5% (inactive)
17,O=C(CN1C(=O)/C(=C/c2ccccc2)SC1=S)N1CCOCC1,89.1% (inactive)
18,O=C(CCCCCCN1CC(=O)N2[C@@H](c3cccc(Cl)c3)c3[nH]c4ccccc4c3C[C@H]2C1=O)NO,8.21% (active)
19,C[C@@H]1C[C@H]2C(=O)OCC(NC(=O)[C@H](Cc3cc(F)cc(F)c3)NC(=O)Nc3ccc(Cl)cc3F)C(=O)N3CCC[C@H]3C(=O)N3CCCC[C@H]3C(=O)N[C@@H](C)C(=O)N2C1 (stereo partly specified),6.2% (active)
20,CN1C(=S)N(C)C2C1NN=C1SC(c3ccccc3)=CC(=O)N12 (stereo unspecified),80.7% (inactive)
21,CS(=O)c1nccc(-c2c(-c3ccc(F)c(OCCc4ccc(F)cc4)c3)nc3sccn23)n1 (stereo unspecified),-13.4% (active)
22,C=C(C)[C@@H]1CC[C@]2(C(=O)NCCCN(CCC#N)CCC#N)CC[C@]3(C)[C@H](CC[C@@H]4[C@@]5(C)CCC(=O)C(C)(C)[C@@H]5CC[C@]43C)[C@@H]12,96.3% (inactive)
23,COc1cc(-c2nc(SCCC(C)C)nc(NNC(=O)c3ccncc3)c2C#N)cc(OC)c1OC,116% (inactive)
24,CCCc1[nH]c(-c2cc(N)ccc2Cl)c2c1C(=O)CCCC2,92.4% (inactive)
25,CN(C)CCCOc1ccc(C(=C(c2ccccc2)C2CCCC2)c2ccc(OCCCN(C)C)cc2)cc1,-57.1% (active)
26,CCC/C=C/C=C/C(=O)N[C@@H](Cc1cc(F)cc(F)c1)C(=O)N[C@@H]1C(=O)N2CCC[C@H]2C(=O)N2CCCC[C@H]2C(=O)N[C@@H](C)C(=O)N2C[C@H](C)C[C@H]2C(=O)O[C@H]1C,3.76% (active)
